Assay outcomes from PubChem BioAssay.
NS1 inh: qHTS Assay for Inhibitors of Influenza NS1 Protein Function; Potency, µM (series often up to 46.1 µM), without a hit: top-dose activity, positive = more growth; 270,000 compounds, 0.4% hits; calls by dose curve; note: potency is the fitted concentration of half-maximal effect; actives are rising curves; nearly all actives have a fitted effect of over 50% in size
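OD600 was taken as the measure of yeast growth restored by compound in an NS1-expressing S. cerevisiae strain. Cells had been washed out of glucose medium and diluted 1:100 into galactose -URA medium, pH 6.0.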
Shiga inhibitor: A qHTS for Small Molecule Inhibitors of Shiga Toxin; 290,000 compounds, 9.2% hits; Vero cells, Shiga toxin protein synthesis inhibition reporter; inhibition, % at 38.7 µM; AID 2315, 2010; in the data active = inhibition mostly above about 28%, no sharp cut-off; inactive = mostly below about 43%; note: 0% is about no effect
Pf growth 96h: Primary qHTS for delayed death inhibitors of the malarial parasite plastid, 96 hour incubation. Potency, µM (doses to about 28.7 µM), for inactives: at the top dose activity change, negative = inhibition, usual class: inhibitors. P. falciparum luciferase reporter growth, 96 h. 320,000 compounds, 6.9% hits; note: potency is the fitted concentration of half-maximal effect; % is set by controls: 0 for no effect and ±100 for the full control effect
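P. falciparum expressing integrated firefly luciferase grown in erythrocytes (2% hematocrit, 0.05% parasitemia final) with compounds for 96 hours at 37 C, 5% CO2. Growth inhibition read as loss of luminescence after adding luciferase detection reagent.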
Giardia FBPA inh: qHTS Assay for Inhibitors of Fructose-1,6-bisphosphate Aldolase from Giardia Lamblia | AID 2451, 2010 | 290,000 compounds, 0.71% hits | purified Giardia FBPA | A8B2U2 | Potency, µM (top dose mostly 59.6 µM), for the others: at the top dose activity, negative = inhibition, most hits filed as inhibitors; note: potency is the fitted concentration of half-maximal effect; % is set by controls: 0 for no effect and ±100 for the full control effect; nearly all actives have a fitted effect of over 55% in size
Target sequence (A8B2U2 whole entry, looked up): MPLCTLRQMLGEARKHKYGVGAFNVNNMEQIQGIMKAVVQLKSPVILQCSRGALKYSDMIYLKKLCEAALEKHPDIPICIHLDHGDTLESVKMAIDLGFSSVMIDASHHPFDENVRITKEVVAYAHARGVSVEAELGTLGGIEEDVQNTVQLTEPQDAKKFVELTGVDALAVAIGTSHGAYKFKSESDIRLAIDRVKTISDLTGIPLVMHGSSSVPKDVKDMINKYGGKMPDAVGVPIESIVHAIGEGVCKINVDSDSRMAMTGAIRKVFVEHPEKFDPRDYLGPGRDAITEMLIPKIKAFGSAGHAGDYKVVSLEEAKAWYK
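Giardia FBPA (40 nM reagent) was preincubated 10 min at RT with compound (up to 57.5 uM final), then substrate plus GAPDH/TPI/NAD/arsenate coupling system with diaphorase/resazurin was added; resorufin fluorescence (525/598 nm) was read after 20 min.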
Cycloheximide cs: Cycloheximide Counterscreen for Small Molecule Inhibitors of Shiga Toxin; cell reporter, cycloheximide protein synthesis inhibition counterscreen; max response, %; 300,000 compounds, 12% hits; AID 2314, 2010; in the data active = max response mostly above about 13%, no sharp cut-off; inactive = mostly below about 14%; note: read at 38.3 µM for the half of the compounds with a filed dose; 0% is about no effect
Pf growth 48h: Primary qHTS for delayed death inhibitors of the malarial parasite plastid, 48 hour incubation; 310,000 compounds, 5.9% hits; Potency, µM (titrated, usually from 28.7 µM), for the others: at the highest dose activity change, negative = inhibition, hits mostly inhibitors; P. falciparum luciferase growth in erythrocytes, 48 h; AID 504832, 2011; note: potency is the fitted concentration of half-maximal effect; % is set by controls: 0 for no effect and ±100 for the full control effect
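Firefly luciferase activity from engineered P. falciparum reports growth; inhibitors lower the luminescent signal. Cultures contained 2% hematocrit erythrocytes at 0.1% final parasitemia.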
* marks the source's active call; other numbers are inactive results; [ ] = remark or other dose. This is a sample that favours compounds with a hit; in the whole collection about 21% have one here. Unless noted, calls come from the whole dose curve; as a rule, active = well fitted curve in the direction sought with a large enough effect; inconclusive = small, poorly fitted or top-dose-only effect, or another doubt; inactive = no such curve, though single readings can be large; an effect the other way counts as inactive or inconclusive.

Results for CC1=C(C(=O)OCC(C)C)C(c2cc3c(cc2Br)OCO3)NC(=O)N1C (configuration not stated) ?
NS1 inh: -65.4%; Shiga inhibitor: -5.8; Pf growth 96h: -23.2%; Giardia FBPA inh: -1.2%; Cycloheximide cs: -1.6; Pf growth 48h: 10.4µM*

What do the screens show for `O=C1[C@H]2[C@@H](c3ccc(Cl)cc3)N3C(=O)N(c4cccc(Cl)c4)C(=O)[C@@]3(Cc3ccccc3)[C@H]2C(=O)N1C1CCCCC1`?
Pf growth 96h: 5.86µM*; Pf growth 48h: 2.08µM*

What do the screens show for `Cc1ccc(NC(=O)c2ccc(F)cc2F)cc1NS(C)(=O)=O`?
NS1 inh: -4.3%; Shiga inhibitor: 61.4*; Pf growth 96h: 28.3%; Giardia FBPA inh: -3.4%; Cycloheximide cs: 8.1; Pf growth 48h: 26.7%

Results for Cc1cc(C)cc(NC(=O)C(OC(=O)c2cccs2)c2ccccc2)c1 (configuration not stated) ?
NS1 inh: -14.5%; Shiga inhibitor: -4.2; Pf growth 96h: 20.8%; Giardia FBPA inh: -4.5%; Cycloheximide cs: 13.7; Pf growth 48h: 19.2%

How did O=C(c1cc2nc(-c3cccs3)cc(C(F)(F)F)n2n1)N1CCCc2ccccc21 do in these assays?
NS1 inh: -2.3%; Shiga inhibitor: 26.1; Pf growth 96h: inconclusive; Giardia FBPA inh: -6.7%; Cycloheximide cs: 19.6*; Pf growth 48h: inconclusive

How did CCN(C(=O)CN1CCN(S(=O)(=O)c2cc(Cl)ccc2Cl)CC1)c1c(N)n(Cc2ccccc2)c(=O)[nH]c1=O do in these assays?
NS1 inh: -26.8%; Shiga inhibitor: 9.6; Pf growth 96h: inconclusive; Giardia FBPA inh: 2.1%; Cycloheximide cs: -3.3; Pf growth 48h: -14.1%

What do the screens show for `COc1cc(/C=N\Nc2cc(=O)n(C)c(=O)n2C)ccc1O`?
NS1 inh: -22.3%; Shiga inhibitor: 3.9; Pf growth 96h: 13.7%; Giardia FBPA inh: -24.9%; Cycloheximide cs: 7.0; Pf growth 48h: 16.7%

How did O=C(Nc1nnc(C23CC4CC(CC(C4)C2)C3)s1)c1ccc(N2C(=O)CCC2=O)cc1 do in these assays?
NS1 inh: 2.2%; Shiga inhibitor: -1.8; Pf growth 96h: 5.1%; Giardia FBPA inh: -0.8%; Cycloheximide cs: -0.7; Pf growth 48h: -0.5%

How did COc1ccc(C(CC(=O)NCc2ccco2)c2ccc(F)cc2)cc1 (configuration not stated) do in these assays?
NS1 inh: -8.4%; Shiga inhibitor: -5.6; Pf growth 96h: inconclusive; Giardia FBPA inh: -2.5%; Cycloheximide cs: 1.0; Pf growth 48h: inconclusive

Results for COc1cccc(-c2cc(C(=O)N3CCOCC3)no2)c1 ?
NS1 inh: 4.1%; Shiga inhibitor: 40.8; Pf growth 96h: inconclusive; Giardia FBPA inh: 2.6%; Cycloheximide cs: 40.1*; Pf growth 48h: 156.5%

How did COc1ccc(CC(=O)N2CCN(C(=O)Cc3ccc(OC)cc3)CC2)cc1 do in these assays?
NS1 inh: 12.5%; Shiga inhibitor: -8.5; Pf growth 96h: 3.29µM*; Giardia FBPA inh: 1.6%; Cycloheximide cs: -1.6; Pf growth 48h: -27.8%

What do the screens show for `NC(=O)c1cc2ccc(O)cc2oc1=NCc1ccccc1`?
NS1 inh: -51.5%; Shiga inhibitor: -4.8; Pf growth 96h: -3.7%; Giardia FBPA inh: 1.4%; Cycloheximide cs: 15.7*; Pf growth 48h: 13.1%

Results for COc1cccc(OCc2nnc(-c3cccs3)o2)c1 ?
NS1 inh: -4.5%; Shiga inhibitor: 32.5*; Pf growth 96h: 25.1%; Giardia FBPA inh: 4.3%; Cycloheximide cs: 33.2*; Pf growth 48h: 77.8%

How did N#C/C(=C\c1c[nH]c2ccccc12)C(N)=O do in these assays?
NS1 inh: -7.9%; Shiga inhibitor: 27.3; Pf growth 96h: 19.6%; Giardia FBPA inh: 1.6%; Cycloheximide cs: 9.0*; Pf growth 48h: 28.3%

Results for CCOc1ccc(CCNC(=O)CN2C(=O)NC3(CCCCCC3)C2=O)cc1OCC ?
Pf growth 96h: inconclusive; Pf growth 48h: 13.1µM*

What do the screens show for `CC#CCN1c2ccccc2[C@]23C[C@@H](C(=O)OC)N(S(=O)(=O)c4ccc(C)cc4)C2=NC(C(=O)OC)=C(C(=O)OC)[C@H]13`?
Giardia FBPA inh: -2.2%[12.9 µM]

How did CCC[C@H](N[C@@H](C)C(=O)N1[C@@H]2CCCC[C@H]2C[C@H]1C(=O)O)C(=O)OCC do in these assays?
Shiga inhibitor: 23.0; Giardia FBPA inh: -1.2%; Cycloheximide cs: -4.7

How did CCOC(=O)c1ccccc1-c1cn2cc(Cl)ccc2n1 do in these assays?
Shiga inhibitor: 51.7; Pf growth 96h: 37.5%; Giardia FBPA inh: -8.2%; Cycloheximide cs: 14.6; Pf growth 48h: inconclusive

How did COCc1nnc(NC(=O)c2cc3ccccc3o2)s1 do in these assays?
NS1 inh: -62.3%; Shiga inhibitor: 58.1*; Pf growth 96h: inconclusive; Cycloheximide cs: 17.5*; Pf growth 48h: 79.6%

How did CC1CCc2c(sc(NC(=O)CSc3nc(N)cc(=O)[nH]3)c2C(N)=O)C1 (configuration not stated) do in these assays?
Pf growth 96h: 12.4%; Pf growth 48h: 5.8%

How did CCCCCCCCCCCCCCCCCC(=O)OCC(O)CO (configuration not stated) do in these assays?
Pf growth 96h: -1.0%; Pf growth 48h: -12.7%

What do the screens show for `CCOC(=O)c1ccccc1NC(=O)c1cn(-c2ccc(OC)cc2)c(=O)c2ccccc12`?
NS1 inh: -3.6%; Shiga inhibitor: 19.3; Pf growth 96h: 2.94µM*; Giardia FBPA inh: -5.3%; Cycloheximide cs: -1.6; Pf growth 48h: inconclusive

How did CCNC(=O)N1CCCC(C(=O)c2ccc(C(F)(F)F)cc2)C1 (configuration not stated) do in these assays?
NS1 inh: -8.1%; Shiga inhibitor: 10.6; Pf growth 96h: inconclusive; Giardia FBPA inh: 0.3%; Cycloheximide cs: 2.8; Pf growth 48h: inconclusive
